Assay outcomes: PubChem, National Center for Advancing Translational Sciences (NCATS)
Most compounds without a hit are left out; they make up all but 1.2% or so of the library.
GoLoco inh red: qHTS Assay for Inhibitors of RGS12 GoLoco Motif Activity (Red Fluorophore). Guanine nucleotide-binding protein G(i) subunit alpha-1 (Homo sapiens), P63096. Gai1:RGS12 GoLoco peptide FP, rhodamine, 10 min. Potency, µM (top dose mostly 61.6 µM), for the others: at the highest dose activity, negative = inhibition, most hits filed as inhibitors. actives 0.44% (n = 230,000). AID 880, 2007; active = well fitted inhibition curve with a large enough effect, not every such curve was filed as active; inactive = no such curve, though single readings can be large or run the other way; also: nearly all actives have a fitted effect of over 30% in size
Target sequence (P63096 whole entry, looked up): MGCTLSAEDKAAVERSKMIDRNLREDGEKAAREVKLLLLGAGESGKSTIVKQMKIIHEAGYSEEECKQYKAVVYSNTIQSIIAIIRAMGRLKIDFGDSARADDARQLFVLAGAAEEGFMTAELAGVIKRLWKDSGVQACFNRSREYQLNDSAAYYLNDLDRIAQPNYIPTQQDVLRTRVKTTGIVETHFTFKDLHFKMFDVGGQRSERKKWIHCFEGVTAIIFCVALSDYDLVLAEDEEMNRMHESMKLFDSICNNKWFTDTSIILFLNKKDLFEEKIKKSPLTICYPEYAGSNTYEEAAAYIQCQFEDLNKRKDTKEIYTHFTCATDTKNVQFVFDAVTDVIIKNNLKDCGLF
TexasRed fluor: Total Fluorescence Counterscreen for Inhibitors of the Interaction of Thyroid Hormone Receptor and Steroid Receptor Coregulator 2. TRb/SRC2 Texas Red total fluorescence interference. Potency, µM (titrated, usually from 106 µM), inactives show top-dose fluorescence change, negative = quenching. actives 0.29% (n = 280,000). AID 1479, 2009; active = well fitted curve in either direction with a large enough effect; inconclusive = small, poorly fitted or top-dose-only effect
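Human TRβ ligand-binding domain (0.6 uM) and Texas Red SRC2 peptide (20 nM) in Tris buffer with 1 uM T3 and 5% DMSO were incubated with pinned compound for 5 hr at ambient temperature. Total fluorescence was computed as S + 2P (555/632 nm).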
TRb SRC2 PPI: qHTS for Inhibitors of the Interaction of Thyroid Hormone Receptor and Steroid Receptor Coregulator 2; actives 0.065% (n = 280,000); Thyroid hormone receptor beta (Homo sapiens), P10828; Potency, µM (doses to about 106 µM), inactives show at the top dose activity change, negative = inhibition, hits mostly inhibitors; TRbeta-SRC2 peptide binding, fluorescence polarization; receptor liganded with 1 µM T3; AID 1469, 2008;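 also: plate controls were bound peptide for no effect and peptide without receptor for full effect; nearly all actives have a fitted effect of over 50% in size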
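Human TRb ligand-binding domain (0.6 uM) is mixed with 20 nM Texas Red SRC2 peptide and 1 uM T3; after compound addition and 5 hr at ambient temperature, polarization is measured and normalized to unbound and bound controls.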
VDR inh: Inhibitors of the vitamin D receptor (VDR): qHTS. Vitamin D3 receptor (Homo sapiens), P11473. VDR-SRC2-3 peptide fluorescence polarization, 2 h. Potency, µM, inactives show max response, negative = inhibition, most hits filed as inhibitors. actives 0.93% (n = 400,000)
Target sequence (P11473 whole entry, looked up): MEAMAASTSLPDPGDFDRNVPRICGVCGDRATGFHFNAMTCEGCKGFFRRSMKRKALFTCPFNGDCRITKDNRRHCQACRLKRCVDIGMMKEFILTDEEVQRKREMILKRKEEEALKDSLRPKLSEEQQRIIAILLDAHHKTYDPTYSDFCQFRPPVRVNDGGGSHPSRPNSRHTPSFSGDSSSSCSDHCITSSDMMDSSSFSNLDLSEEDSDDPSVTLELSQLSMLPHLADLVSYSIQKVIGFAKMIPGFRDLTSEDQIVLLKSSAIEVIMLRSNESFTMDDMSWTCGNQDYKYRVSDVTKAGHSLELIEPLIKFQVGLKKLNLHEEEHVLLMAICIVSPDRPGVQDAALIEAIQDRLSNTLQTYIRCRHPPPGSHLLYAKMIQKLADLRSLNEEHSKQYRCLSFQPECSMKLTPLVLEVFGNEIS
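Reagent solutions, kept cold and dark, are dispensed first; compounds are then pinned in at 23 nl, plates briefly spun, and incubated 2 h at ambient temperature. Inhibition of VDR–SRC2-3 peptide binding is read by fluorescence polarization.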
GCN5L2 inh: qHTS Assay for Inhibitors of GCN5L2 | Histone acetyltransferase KAT2A (Homo sapiens), Q92830 | GCN5L2 HAT assay, ThioGlo1 CoA-SH fluorescence | Potency, µM (highest dose often 58.9 µM), inactives show at the top dose activity change, negative = inhibition, usual class: inhibitors | actives 0.21% (n = 390,000) | AID 504327, 2011
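GCN5L2 (20nM final) in 50mM HEPES, 0.1mM EDTA pH 7.5, 0.01% Tween-20 was preincubated 15 min at room temperature with compound, then given ThioGlo1 (50uM), H3(1-25) peptide (75uM) and acetyl-CoA (70uM); CoA-thiol fluorescence (Ex340/Em540) was read at 0 and 20 min.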
Active calls of the source: *; u = inconclusive; x = not tested or not shown; ! = not active in a repeat; [ ] = dose if it differs, or a comment. Unless noted, calls follow the shape of the dose curve; as a rule, active = well fitted curve in the direction sought with a large enough effect; inconclusive = small, poorly fitted or top-dose-only effect, or another doubt; inactive = no such curve, though single readings can be large; an effect the other way counts as inactive or inconclusive. Unless noted, % is scaled to controls: 0 for no effect and ±100 for the full control effect; potency is read from the fitted curve at half-maximal effect.

SMILES | GoLoco inh red | TexasRed fluor | TRb SRC2 PPI | VDR inh | GCN5L2 inh
O=Nc1ccc(Nc2ccccc2)cc1 | 11% | -3%[201 µM] | -9%[201 µM] | x | x
Oc1cc(O)cc(/C=C/c2ccc(O)c(O)c2)c1 | 6% | 50µM*![quencher] | u | -13% | u
CCCCc1nc2c(c3c1C[C@H](C)OC3)CN(C(=O)COC)CC2 | 1%[14.2 µM] | -17%[11.2 µM] | 4%[11.2 µM] | x | x
N#CC(C#N)=C1C=C2C=C(N3CCOCC3)CCC2CC1 (configuration not stated) | 72% | 1% | 6% | 71µM* | 2%
O=C(Nc1nccs1)C1CC=CCC1 (configuration not stated) | x | x | x | -15% | -1%
CC(C)N1CCC(N2CCN(CCCn3cccn3)CC2CCO)CC1 (configuration not stated) | 3% | 0% | 0% | 10% | 4%
CC1CCC(C(C)C)C2=C1C(C#N)(C#N)C(C#N)(C#N)C(c1ccccc1)N2 (configuration not stated) | 20% | -1% | 4% | 89µM* | -5%
CCc1nc(-c2cc(S(=O)(=O)N3CCN(c4ccccc4F)CC3)ccc2OC)no1 | x | -1% | -4% | -2% | -5%
COc1ccc(C2=CC3=C(Br)C(=O)C(C)(OC(=O)c4cccs4)C(=O)C3=CO2)cc1 (configuration not stated) | 1% | -1% | 6% | -28% | x
COc1cccc(/C=C/C(=O)OCC(=O)NCC2CCCO2)c1OC (configuration not stated) | -22% | 71µM*[quencher] | -17%[53 µM] | 9% | 7%
C[C@H]1C[C@H]2[C@H]3CCC4=CC(=O)C=C[C@@]4(C)[C@]3(F)[C@H](O)C[C@]2(C)[C@@]1(O)C(=O)COP(=O)(O)O | 7%[14.2 µM] | x | x | x | x
Cc1ccc(F)c(C2C3C=CCCC3(C)C(=O)N2Cc2ccccc2)c1 (configuration not stated) | x | 0% | -5% | -15% | x
O=C(/C=C/c1cccs1)c1cc(Cl)ccc1O | 15% | -2% | 10% | u | -6%
O=c1c2ccccc2sc2ccccc12 | x | x | x | 6% | x
COc1ccc(CNc2nc(N)nc3nc[nH]c23)cc1 | x | x | x | 12% | x
OCCC1CN(CCCn2cccn2)CCN1C1CCCCC1 (configuration not stated) | 3% | -7% | -1% | 0% | 25µM*
O=C(CCS(=O)(=O)c1nc(-c2ccc3c(c2)OCO3)cc(C(F)(F)F)n1)Nc1ccccc1F | x | -3% | -3% | 40µM* | -8%
c1cncc(-c2ccc3ncnc(NC4CCNCC4)c3c2)c1 | 3% | x | x | -15% | -14%
Cc1ccc(C(=O)Nc2sc(C)c(C)c2C(=O)c2ccccc2)cc1 | 1% | 0% | 0% | 45µM* | 2%
CN(C)S(=O)(=O)c1ccc2nnn(O)c2c1 | 6% | -1% | 0% | 79µM* | -4%
Cc1ccccc1OCCSc1nc(C)c(Cc2ccccc2)c(=O)[nH]1 | x | 3.2µM*[quencher] | u | 29% | 2%
Cc1ccc(S(=O)(=O)N2CCN(c3nc(-c4ccncc4)nc4ccccc34)CC2)cc1 | x | x | x | -25% | x
C#CCOc1c(/C=C\c2nc(O)c([N+](=O)[O-])c(=O)[nH]2)cc(Br)cc1OC | x | x | x | 22µM* | -2%
C=CCN1C=C2C(=O)C(C)(OC(=O)CCC(=O)OC)C(=O)C(Br)=C2C=C1c1ccc(OC)cc1 (configuration not stated) | 26%[14.2 µM] | -1%[11.2 µM] | 1%[11.2 µM] | u | -2%
Cc1sc2nc[nH]c(=S)c2c1-c1ccccc1 | 4% | 0% | 0% | 89µM* | -6%
SMILES | GoLoco inh red | TexasRed fluor | TRb SRC2 PPI | VDR inh | GCN5L2 inh
O=C1c2ccccc2C(Nc2ccc(F)c(Cl)c2)N1Cc1ccco1 (configuration not stated) | 6% | 1% | -4% | 89µM* | 1%
O=C(C1CCN(S(=O)(=O)c2cccc3nonc23)CC1)N1CCN(c2cccc(Cl)c2)CC1 | x | -2% | -1% | 12% | -3%
C=C(c1ccc(C(=O)O)cc1)c1cc2c(cc1C)C(C)(C)CCC2(C)C | x | x | x | u | 6.3µM*
CN(C)c1ccc(-c2ccc3ncnc(-n4ccnc4)c3c2)cc1 | -2% | x | x | 16µM* | 25µM*
O=C(O)c1cc(O)c2c(c1)[C@@H]([C@H]1c3cc(C(=O)O)cc(O)c3C(=O)c3c(O[C@@H]4O[C@H](CO)[C@@H](O)[C@H](O)[C@H]4O)cccc31)c1cccc(O[C@@H]3O[C@H](CO)[C@@H](O)[C@H](O)[C@H]3O)c1C2=O | x | x | x | -20% | 0.63µM*
CC(=O)Nc1ccc(/C=C/c2nc3ccccc3[nH]c2=O)cc1 | x | x | x | 9% | -4%
N[C@@H]1[C@@H](O)[C@H](O)[C@@H](CO)O[C@H]1O | x | -1%[201 µM] | 0%[201 µM] | x | x
CCOC(=O)c1ccccc1S(=O)(=O)N1CCN(c2nc(-c3cccs3)nc3ccccc23)CC1 | x | x | x | 0% | x
Nc1nc(NCc2ccc(Cl)cc2)c2[nH]cnc2n1 | x | x | x | -4% | x
CCn1cc2nc(SCC(=O)Nc3ccc(OC)c(OC)c3)n(Cc3ccc(OC)cc3)c(=O)c2n1 | x | x | x | -6% | -6%
CCSc1n[nH]c(=S)s1 | -43% | 1% | 1% | 0% | 32µM*
c1ccc(OCc2nnc3sc(C4COc5ccccc5O4)nn23)cc1 (configuration not stated) | 16% | -2% | -1% | 71µM* | -23%
O=C(NCCc1ccccc1)C1CCN(S(=O)(=O)c2cccc3nonc23)CC1 | 5% | 3% | 7% | 6% | -4%[0.501 µM]
N#CC1=C(S)N(c2ccc(F)cc2)C(c2ccco2)NC1=O (configuration not stated) | -5% | -2% | 2% | u | -7%
Cc1nc(NC(=O)c2ccccc2)sc1C | x | x | x | 3% | -7%
C=CCN1C(=O)/C(=C\C=C2\N(C)c3ccccc3C2(C)C)SC1=S | -68% | u | 13% | 17% | -6%
c1ccc(-c2ccc(N3CCCC4(CCNCC4)C3)cc2)cc1 | 8% | x | x | u | -17%
COc1cc(C(=O)Oc2c(Sc3ccc(C)cc3)c(C)nn2-c2ccccc2)cc(OC)c1OC | x | -5% | 0% | u | -6%
Oc1cccc(/C=N/N=C/c2cccc(O)c2O)c1O | x | x | x | -16% | -4%
Cc1ccc(C)n1Cc1ccc(C(=O)O)cc1 | -6% | u | 11% | 24% | 16µM*
CCCN1CNc2c(c(=O)[nH]c(=S)n2CCc2ccccc2Cl)C1 | x | x | x | -21% | x
Cc1ccccc1Oc1nc2c(C)cccn2c(=O)c1/C=C(\C#N)C(=O)Nc1c(C)n(C)n(-c2ccccc2)c1=O | 10% | 1% | -7% | 50µM* | -9%
O=C1C(Cl)=C(N2CCOCC2)C(=O)N1c1cccc(Cl)c1 | -8% | -1% | -2% | 25µM* | -3%
Cc1ccc(N2NC(=O)/C(=C/c3ccc(-c4ccc(Cl)c(C(=O)O)c4)o3)C2=O)cc1C | 5% | -14% | 0% | 5% | -5%
Cc1ccc(CNCc2cn[nH]c2-c2ccc(C)cc2)cc1 | x | x | x | -27% | x
SMILES | GoLoco inh red | TexasRed fluor | TRb SRC2 PPI | VDR inh | GCN5L2 inh
O=C1c2sc3nc4n(c(=O)c3c2CCC1Br)CCCCC4 (configuration not stated) | 3.2µM* | -2% | -13% | u | -10%
CN(C)c1ccc(C(c2nnnn2C(C)(C)C)N2CCN(C(=O)c3ccco3)CC2)cc1 (configuration not stated) | x | -1% | 0% | 16µM* | -3%
Cc1cc(C)c2nc(NNC(=O)c3cc(=O)c4ccccc4o3)sc2c1 | 7% | -6% | 7% | 40µM* | -9%
Cc1ccc(C)c(S(=O)(=O)ON2C(=O)c3ccccc3C2=O)c1 | x | -3% | 5% | 20µM* | 0%
O=C1c2ccccc2C(=O)c2c(O)ccc(O)c21 | 28µM* | 1% | -2% | 45µM* | x
COc1cccc(/C=C2/C(=O)NN(c3ccc(F)cc3)C2=O)c1 | x | x | x | 45µM* | 10%
